# Laboratory results as given in paper PMC7862700, “An all-to-all approach to the identification of sequence-specific readers for epigenetic DNA modifications on cytosine”.
# Tests used:
# Test in all cases: DAPPL (digital affinity profiling via proximity ligation, sequencing); 10 mM Tris-HCl pH 7.5, 50 mM NaCl, 1 mM DTT, 4% glycerol, room temperature, 30 min; GST-TFs on glutathione beads, 16-mer random dsDNA library, 0.1% formaldehyde crosslink after washing; high values mean tight binding
# FLI1 = target: T1, FLI1 (Homo sapiens, UniProt Q01543 1-452); settings: protein: recombinant; tags: N-terminal GST; dsDNA, one strand shown
# T1 sequence: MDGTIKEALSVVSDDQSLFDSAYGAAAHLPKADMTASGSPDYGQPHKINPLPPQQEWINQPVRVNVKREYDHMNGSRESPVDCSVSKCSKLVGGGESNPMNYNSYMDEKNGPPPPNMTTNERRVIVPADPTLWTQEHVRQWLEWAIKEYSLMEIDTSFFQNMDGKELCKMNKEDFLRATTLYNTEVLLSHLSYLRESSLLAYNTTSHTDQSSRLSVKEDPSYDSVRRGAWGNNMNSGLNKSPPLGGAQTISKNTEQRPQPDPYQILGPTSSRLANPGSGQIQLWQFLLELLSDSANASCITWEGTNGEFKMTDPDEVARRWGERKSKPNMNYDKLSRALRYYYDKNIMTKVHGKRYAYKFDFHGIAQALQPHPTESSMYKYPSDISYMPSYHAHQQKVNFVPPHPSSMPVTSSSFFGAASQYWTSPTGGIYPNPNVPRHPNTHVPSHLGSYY
# Outline: (§1)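 Human transcription factors were made in yeast as GST fusions, captured on glutathione beads and barcoded with DNA. With a tag-only sample included, the pool was incubated with 200 nmole of a random double-stranded 16-mer DNA library in Tris/NaCl/DTT/glycerol buffer at room temperature for 30 min, then crosslinked with 0.1% formaldehyde after washing, ligated by proximity, amplified and sequenced. For binding signal, each hexamer's read frequency for a factor is divided by its frequency for the tag-only sample.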
# ELK1 = target: T2, ELK1 (Homo sapiens, UniProt P19419 1-428); settings: protein: recombinant; tags: N-terminal GST; dsDNA, one strand shown
# T2 sequence: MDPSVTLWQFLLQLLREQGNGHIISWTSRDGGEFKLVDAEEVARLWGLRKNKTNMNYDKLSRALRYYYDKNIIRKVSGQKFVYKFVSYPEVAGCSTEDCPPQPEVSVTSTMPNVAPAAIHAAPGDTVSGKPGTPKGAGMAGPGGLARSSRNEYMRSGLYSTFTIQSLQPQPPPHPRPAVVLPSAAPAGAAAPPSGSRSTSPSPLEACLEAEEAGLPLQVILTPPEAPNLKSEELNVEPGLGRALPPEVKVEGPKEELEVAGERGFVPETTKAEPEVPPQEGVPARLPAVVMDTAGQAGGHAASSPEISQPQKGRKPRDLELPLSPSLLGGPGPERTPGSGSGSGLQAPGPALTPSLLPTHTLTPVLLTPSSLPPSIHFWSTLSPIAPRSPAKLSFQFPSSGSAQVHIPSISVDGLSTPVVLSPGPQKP
# Outline: as §1
# GABPA = target: T3, GABPA (Homo sapiens, UniProt Q06546 1-454); settings: protein: recombinant; tags: N-terminal GST; dsDNA, one strand shown
# T3 sequence: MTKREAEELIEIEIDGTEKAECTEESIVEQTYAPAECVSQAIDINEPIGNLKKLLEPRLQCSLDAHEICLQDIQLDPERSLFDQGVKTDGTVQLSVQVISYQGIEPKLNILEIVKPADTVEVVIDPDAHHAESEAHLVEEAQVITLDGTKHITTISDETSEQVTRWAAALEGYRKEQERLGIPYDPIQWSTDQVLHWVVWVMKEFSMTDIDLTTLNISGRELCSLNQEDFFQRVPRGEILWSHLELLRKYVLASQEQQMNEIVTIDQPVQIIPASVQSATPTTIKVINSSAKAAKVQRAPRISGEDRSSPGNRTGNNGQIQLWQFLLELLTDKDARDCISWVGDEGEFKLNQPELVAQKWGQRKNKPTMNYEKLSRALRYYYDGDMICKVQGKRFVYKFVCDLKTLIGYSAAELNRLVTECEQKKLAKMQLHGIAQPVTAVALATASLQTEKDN
# Outline: as §1
# ERG = target: T4, ERG (Homo sapiens, UniProt P11308 1-479); settings: protein: recombinant; tags: N-terminal GST; dsDNA, one strand shown
# T4 sequence: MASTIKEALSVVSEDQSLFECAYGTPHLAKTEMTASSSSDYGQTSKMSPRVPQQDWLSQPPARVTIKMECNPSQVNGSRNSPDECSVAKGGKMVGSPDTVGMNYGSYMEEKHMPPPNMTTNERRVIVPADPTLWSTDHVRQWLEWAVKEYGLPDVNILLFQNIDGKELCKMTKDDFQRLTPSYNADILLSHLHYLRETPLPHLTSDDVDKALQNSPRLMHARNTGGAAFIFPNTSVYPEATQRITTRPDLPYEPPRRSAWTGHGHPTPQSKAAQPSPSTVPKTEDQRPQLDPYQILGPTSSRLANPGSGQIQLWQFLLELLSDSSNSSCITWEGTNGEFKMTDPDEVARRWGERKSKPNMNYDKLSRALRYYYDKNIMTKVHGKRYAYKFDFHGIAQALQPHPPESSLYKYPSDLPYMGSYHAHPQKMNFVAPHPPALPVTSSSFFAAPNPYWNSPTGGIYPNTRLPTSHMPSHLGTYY
# Outline: as §1
# ELF1 = ELF1 (Homo sapiens, UniProt P32519 1-619); settings: protein: recombinant; tags: N-terminal GST; dsDNA, one strand shown
# Outline: as §1
# EHF = target: T5, EHF (Homo sapiens, UniProt Q9NZC4 1-300); settings: protein: recombinant; tags: N-terminal GST; dsDNA, one strand shown
# T5 sequence: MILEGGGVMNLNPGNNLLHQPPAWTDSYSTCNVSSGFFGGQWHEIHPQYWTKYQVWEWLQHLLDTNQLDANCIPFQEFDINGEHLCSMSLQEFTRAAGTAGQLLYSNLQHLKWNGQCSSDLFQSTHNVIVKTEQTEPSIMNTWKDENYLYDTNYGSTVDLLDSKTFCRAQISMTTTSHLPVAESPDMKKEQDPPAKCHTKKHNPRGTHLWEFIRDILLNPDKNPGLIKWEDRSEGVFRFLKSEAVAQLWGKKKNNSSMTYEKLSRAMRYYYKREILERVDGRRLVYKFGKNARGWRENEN
# Outline: as §1
# SPI1 = SPI1 (Homo sapiens, UniProt P17947 1-270); settings: protein: recombinant; tags: N-terminal GST; dsDNA, one strand shown
# Outline: as §1
# SPIB = SPIB (Homo sapiens, UniProt Q01892 1-262); settings: protein: recombinant; tags: N-terminal GST; dsDNA, one strand shown
# Outline: as §1
# ELK3 = target: T6, ELK3 (Homo sapiens, UniProt P41970 1-407); settings: protein: recombinant; tags: N-terminal GST; dsDNA, one strand shown
# T6 sequence: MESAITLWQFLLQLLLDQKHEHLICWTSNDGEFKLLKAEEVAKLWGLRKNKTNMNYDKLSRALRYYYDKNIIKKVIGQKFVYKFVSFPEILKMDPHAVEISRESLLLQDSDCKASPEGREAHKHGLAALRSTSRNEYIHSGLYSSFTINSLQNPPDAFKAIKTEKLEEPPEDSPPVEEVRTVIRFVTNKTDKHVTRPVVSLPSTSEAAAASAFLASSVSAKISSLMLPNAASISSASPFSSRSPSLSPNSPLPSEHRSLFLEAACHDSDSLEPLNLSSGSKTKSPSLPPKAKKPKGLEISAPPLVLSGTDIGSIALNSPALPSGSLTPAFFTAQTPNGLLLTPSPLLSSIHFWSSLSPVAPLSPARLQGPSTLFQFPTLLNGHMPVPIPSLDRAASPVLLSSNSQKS
# Outline: as §1
# FEV = target: T7, FEV (Homo sapiens, UniProt Q99581 1-238); settings: protein: recombinant; tags: N-terminal GST; dsDNA, one strand shown
# T7 sequence: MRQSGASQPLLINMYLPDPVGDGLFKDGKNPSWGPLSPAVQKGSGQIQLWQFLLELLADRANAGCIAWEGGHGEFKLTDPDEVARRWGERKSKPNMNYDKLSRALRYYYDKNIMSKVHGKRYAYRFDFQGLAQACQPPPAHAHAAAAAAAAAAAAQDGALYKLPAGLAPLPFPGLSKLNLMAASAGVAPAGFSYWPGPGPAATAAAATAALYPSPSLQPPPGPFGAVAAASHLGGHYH
# Outline: as §1
# ETV5 = ETV5 (Homo sapiens, UniProt P41161 1-510); settings: protein: recombinant; tags: N-terminal GST; dsDNA, one strand shown
# Outline: as §1
# HSF1 = HSF1 (Homo sapiens, UniProt Q00613 1-529); settings: protein: recombinant; tags: N-terminal GST; chain copies: 3; dsDNA, one strand shown
# Outline: as §1
# SPIC = target: T8, SPIC (Homo sapiens, UniProt Q8N5J4 1-248); settings: protein: recombinant; tags: N-terminal GST; dsDNA, one strand shown
# T8 sequence: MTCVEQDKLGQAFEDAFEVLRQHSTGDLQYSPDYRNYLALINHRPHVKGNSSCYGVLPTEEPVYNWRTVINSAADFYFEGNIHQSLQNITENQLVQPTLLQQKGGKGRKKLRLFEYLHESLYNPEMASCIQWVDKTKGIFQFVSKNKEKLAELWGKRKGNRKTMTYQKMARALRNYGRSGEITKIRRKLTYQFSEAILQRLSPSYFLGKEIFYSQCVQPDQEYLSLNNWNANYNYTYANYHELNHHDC
# Outline: as §1
# ELF4 = ELF4 (Homo sapiens, UniProt Q99607 1-663); settings: protein: recombinant; tags: N-terminal GST; dsDNA, one strand shown
# Outline: as §1
# ELK4 = target: T9, ELK4 (Homo sapiens, UniProt P28324-2 1-405); settings: protein: recombinant; tags: N-terminal GST; dsDNA, one strand shown
# T9 sequence: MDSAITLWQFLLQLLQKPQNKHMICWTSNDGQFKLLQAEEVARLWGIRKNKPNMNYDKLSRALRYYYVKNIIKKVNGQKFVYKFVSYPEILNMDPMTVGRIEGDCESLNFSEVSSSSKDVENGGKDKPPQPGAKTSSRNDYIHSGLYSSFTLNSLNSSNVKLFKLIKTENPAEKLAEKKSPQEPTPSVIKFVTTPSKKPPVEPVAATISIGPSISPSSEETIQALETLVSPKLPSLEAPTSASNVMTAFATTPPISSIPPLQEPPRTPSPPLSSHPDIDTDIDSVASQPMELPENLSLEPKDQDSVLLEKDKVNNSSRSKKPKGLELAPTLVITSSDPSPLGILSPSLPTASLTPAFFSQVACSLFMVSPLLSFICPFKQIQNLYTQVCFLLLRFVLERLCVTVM
# Outline: as §1
# ETV2 = target: T10, ETV2 (Homo sapiens, UniProt O00321 1-342); settings: protein: recombinant; tags: N-terminal GST; dsDNA, one strand shown
# T10 sequence: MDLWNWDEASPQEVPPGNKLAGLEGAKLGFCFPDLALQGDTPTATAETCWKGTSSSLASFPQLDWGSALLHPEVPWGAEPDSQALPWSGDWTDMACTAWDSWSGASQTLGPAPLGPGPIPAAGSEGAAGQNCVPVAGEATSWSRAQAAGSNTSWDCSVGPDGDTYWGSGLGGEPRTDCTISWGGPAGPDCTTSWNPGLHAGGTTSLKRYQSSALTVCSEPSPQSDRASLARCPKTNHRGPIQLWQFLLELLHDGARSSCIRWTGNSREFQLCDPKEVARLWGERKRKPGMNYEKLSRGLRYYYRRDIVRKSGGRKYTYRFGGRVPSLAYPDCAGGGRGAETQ
# Outline: as §1
# ELF3 = target: T11, ELF3 (Homo sapiens, UniProt P78545 1-371); settings: protein: recombinant; tags: N-terminal GST; dsDNA, one strand shown
# T11 sequence: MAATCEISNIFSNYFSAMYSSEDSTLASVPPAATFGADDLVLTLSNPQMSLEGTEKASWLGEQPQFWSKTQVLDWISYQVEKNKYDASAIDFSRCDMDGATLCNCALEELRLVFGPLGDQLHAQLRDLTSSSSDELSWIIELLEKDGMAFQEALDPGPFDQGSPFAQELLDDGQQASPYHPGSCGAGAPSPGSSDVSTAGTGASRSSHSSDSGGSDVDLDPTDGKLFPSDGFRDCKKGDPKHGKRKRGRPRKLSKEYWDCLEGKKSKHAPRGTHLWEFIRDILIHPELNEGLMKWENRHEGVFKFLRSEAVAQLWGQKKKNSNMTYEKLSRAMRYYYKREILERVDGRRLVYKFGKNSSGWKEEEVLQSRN
# Outline: as §1
# CRX = CRX (Homo sapiens, UniProt O43186 1-299); settings: protein: recombinant; tags: N-terminal GST; dsDNA, one strand shown
# Outline: as §1
# ETV1 = ETV1 (Homo sapiens, UniProt P50549 1-477); settings: protein: recombinant; tags: N-terminal GST; dsDNA, one strand shown
# Outline: as §1
# ETV1, sequence (P50549 whole entry): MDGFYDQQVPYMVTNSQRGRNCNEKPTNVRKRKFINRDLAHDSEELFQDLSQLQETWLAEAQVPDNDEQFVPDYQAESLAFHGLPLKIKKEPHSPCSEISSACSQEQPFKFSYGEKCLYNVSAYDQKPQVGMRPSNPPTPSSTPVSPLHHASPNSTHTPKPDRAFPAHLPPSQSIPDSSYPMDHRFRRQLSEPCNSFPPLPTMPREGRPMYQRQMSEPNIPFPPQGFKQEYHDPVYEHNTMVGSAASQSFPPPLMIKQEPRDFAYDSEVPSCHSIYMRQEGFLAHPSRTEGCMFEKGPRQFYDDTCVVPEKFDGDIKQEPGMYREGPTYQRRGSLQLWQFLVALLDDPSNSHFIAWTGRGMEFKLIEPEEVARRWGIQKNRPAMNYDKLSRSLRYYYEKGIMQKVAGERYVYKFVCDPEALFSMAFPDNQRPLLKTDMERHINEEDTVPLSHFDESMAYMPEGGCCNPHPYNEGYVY
# HSF1, sequence (Q00613 whole entry): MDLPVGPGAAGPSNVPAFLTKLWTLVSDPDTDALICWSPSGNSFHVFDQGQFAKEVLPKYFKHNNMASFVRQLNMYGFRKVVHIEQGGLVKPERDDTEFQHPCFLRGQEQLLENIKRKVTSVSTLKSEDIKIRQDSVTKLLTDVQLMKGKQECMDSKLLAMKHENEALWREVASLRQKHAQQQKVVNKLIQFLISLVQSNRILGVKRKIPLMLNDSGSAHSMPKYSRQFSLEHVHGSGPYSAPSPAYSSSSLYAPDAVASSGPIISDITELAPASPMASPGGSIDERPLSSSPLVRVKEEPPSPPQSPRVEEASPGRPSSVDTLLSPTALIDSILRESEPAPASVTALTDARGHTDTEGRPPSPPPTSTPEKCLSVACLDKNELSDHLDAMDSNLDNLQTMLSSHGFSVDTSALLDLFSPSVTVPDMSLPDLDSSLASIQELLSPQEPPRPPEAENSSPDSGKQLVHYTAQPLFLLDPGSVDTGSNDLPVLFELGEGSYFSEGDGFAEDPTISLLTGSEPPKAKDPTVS
# ETV5, sequence (P41161 whole entry): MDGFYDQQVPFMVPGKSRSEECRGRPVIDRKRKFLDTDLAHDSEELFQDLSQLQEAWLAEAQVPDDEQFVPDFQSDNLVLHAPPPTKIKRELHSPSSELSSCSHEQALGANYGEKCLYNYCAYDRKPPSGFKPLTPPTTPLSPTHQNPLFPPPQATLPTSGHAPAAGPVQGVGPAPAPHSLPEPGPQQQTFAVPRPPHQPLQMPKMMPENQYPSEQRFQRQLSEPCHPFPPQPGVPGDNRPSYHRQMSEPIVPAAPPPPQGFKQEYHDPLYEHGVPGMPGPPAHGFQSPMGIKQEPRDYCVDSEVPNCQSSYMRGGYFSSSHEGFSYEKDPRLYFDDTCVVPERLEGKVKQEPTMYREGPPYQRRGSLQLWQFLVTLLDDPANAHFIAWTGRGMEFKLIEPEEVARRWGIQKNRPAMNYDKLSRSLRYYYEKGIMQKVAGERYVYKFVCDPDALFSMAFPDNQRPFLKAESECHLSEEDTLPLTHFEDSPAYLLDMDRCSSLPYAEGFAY
# SPIB, sequence (Q01892 whole entry): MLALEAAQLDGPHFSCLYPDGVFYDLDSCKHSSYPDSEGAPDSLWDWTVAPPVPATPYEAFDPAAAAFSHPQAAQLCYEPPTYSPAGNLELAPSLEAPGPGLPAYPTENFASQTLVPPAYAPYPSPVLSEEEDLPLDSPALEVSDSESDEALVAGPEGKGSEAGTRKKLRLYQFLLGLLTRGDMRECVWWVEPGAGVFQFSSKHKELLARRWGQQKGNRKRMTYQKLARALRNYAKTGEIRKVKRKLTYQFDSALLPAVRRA
# ELF1, sequence (P32519 whole entry): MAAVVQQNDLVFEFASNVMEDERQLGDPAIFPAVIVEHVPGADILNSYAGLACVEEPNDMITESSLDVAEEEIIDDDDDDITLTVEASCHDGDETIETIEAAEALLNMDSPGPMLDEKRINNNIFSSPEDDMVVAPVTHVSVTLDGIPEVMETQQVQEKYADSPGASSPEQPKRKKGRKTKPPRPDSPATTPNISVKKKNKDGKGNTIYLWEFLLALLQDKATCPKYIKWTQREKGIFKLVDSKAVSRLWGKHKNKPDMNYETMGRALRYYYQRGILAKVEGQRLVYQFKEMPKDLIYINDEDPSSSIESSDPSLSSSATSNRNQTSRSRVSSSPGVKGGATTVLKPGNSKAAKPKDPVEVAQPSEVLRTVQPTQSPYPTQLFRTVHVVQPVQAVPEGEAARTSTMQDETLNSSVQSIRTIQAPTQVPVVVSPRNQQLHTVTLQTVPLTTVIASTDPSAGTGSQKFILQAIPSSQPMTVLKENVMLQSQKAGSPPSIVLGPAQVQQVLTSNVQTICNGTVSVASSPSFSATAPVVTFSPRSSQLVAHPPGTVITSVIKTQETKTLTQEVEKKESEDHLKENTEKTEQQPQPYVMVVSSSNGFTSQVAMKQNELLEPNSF
# ELF4, sequence (Q99607 whole entry): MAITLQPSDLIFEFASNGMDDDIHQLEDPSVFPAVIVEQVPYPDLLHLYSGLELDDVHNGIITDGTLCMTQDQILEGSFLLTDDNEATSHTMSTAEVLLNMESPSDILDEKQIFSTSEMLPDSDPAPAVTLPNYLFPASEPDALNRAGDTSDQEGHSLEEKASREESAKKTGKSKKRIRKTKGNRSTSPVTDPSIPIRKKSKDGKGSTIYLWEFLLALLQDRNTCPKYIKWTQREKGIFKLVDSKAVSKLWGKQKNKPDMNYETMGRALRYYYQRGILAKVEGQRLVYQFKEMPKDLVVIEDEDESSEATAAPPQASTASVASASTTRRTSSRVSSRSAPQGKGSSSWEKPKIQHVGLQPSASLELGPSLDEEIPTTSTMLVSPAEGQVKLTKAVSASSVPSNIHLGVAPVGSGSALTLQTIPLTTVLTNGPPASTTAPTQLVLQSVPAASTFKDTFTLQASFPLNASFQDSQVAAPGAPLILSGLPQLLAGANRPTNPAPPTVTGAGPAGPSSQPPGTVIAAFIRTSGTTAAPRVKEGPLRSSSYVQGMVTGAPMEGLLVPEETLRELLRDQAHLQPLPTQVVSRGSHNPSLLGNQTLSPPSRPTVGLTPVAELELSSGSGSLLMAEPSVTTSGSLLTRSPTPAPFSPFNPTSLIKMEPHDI
# CRX, sequence (O43186 whole entry): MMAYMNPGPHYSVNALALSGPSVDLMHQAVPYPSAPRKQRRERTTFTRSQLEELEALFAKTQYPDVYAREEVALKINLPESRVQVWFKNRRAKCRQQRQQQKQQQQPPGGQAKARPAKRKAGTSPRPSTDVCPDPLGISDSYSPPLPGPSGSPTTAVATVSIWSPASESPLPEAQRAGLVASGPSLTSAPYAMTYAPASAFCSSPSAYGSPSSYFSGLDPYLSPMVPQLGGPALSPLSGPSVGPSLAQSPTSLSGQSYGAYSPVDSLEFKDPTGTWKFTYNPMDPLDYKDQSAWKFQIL
sequence,measurement,setting,value
CATCTG,binding signal,FLI1,"1.24 fold enrichment (6-mer frequency, TF over GST control)"
same,binding signal,ELK1,"1.23 fold enrichment (6-mer frequency, TF over GST control)"
same,binding signal,GABPA,"1.37 fold enrichment (6-mer frequency, TF over GST control)"
same,binding signal,ERG,"1.16 fold enrichment (6-mer frequency, TF over GST control)"
same,binding signal,ELF1,"1.33 fold enrichment (6-mer frequency, TF over GST control)"
same,binding signal,EHF,"1.31 fold enrichment (6-mer frequency, TF over GST control)"
same,binding signal,SPI1,"1.08 fold enrichment (6-mer frequency, TF over GST control)"
same,binding signal,SPIB,"1.28 fold enrichment (6-mer frequency, TF over GST control)"
same,binding signal,ELK3,"1.25 fold enrichment (6-mer frequency, TF over GST control)"
same,binding signal,FEV,"1.33 fold enrichment (6-mer frequency, TF over GST control)"
same,binding signal,ETV5,"1.2 fold enrichment (6-mer frequency, TF over GST control)"
same,binding signal,HSF1,"1.25 fold enrichment (6-mer frequency, TF over GST control)"
same,binding signal,SPIC,"1.28 fold enrichment (6-mer frequency, TF over GST control)"
same,binding signal,ELF4,"1.25 fold enrichment (6-mer frequency, TF over GST control)"
same,binding signal,ELK4,"1.39 fold enrichment (6-mer frequency, TF over GST control)"
same,binding signal,ETV2,"1.16 fold enrichment (6-mer frequency, TF over GST control)"
same,binding signal,ELF3,"1.37 fold enrichment (6-mer frequency, TF over GST control)"
same,binding signal,CRX,"1.15 fold enrichment (6-mer frequency, TF over GST control)"
same,binding signal,ETV1,"1.31 fold enrichment (6-mer frequency, TF over GST control)"
